“And” between values parts separate entries of the source, which are not always exact repeats. Identical values can stand only once. A structure can be active in one record and inactive in another. The source made the active and inactive calls. How the source made its calls: active means hit-call score of the fitted dose curve at least 0.9, where 1 is the maximum; inconclusive means response in the unintended direction; inactive means score below 0.9.
experiment: Tanguay_ZF_120hpf_ActivityScore_legacy: (Legacy) Oregon State University Tanguay Lab 120 Hour Post-fertilization zebrafish Assay Score for Activity (AID 2283742);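 on AC50: static exposure from 6 hpf until 120 hpf at 28 °C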
Description: Tanguay_ZF_120hpf_legacy is a whole embryo, multiplexed endpoint assay using zebrafish larvae exposed for 120 hours post fertilization on a 96-well plate.Tanguay_ZF_120hpf_ActivityScore_legacy is one of one assay component(s) measured or calculated from the Tanguay_ZF_120hpf_legacy assay. It is designed to make measurements of developmental malformations and mortality as detected with brightfield microscopy and combines scoring from 18 other assay components measuring more specific morphologies.Data from the assay component Tanguay_ZF_120hpf_ActivityScore_legacy was analyzed into 1 assay endpoints. This assay endpoint, Tanguay_ZF_120hpf_ActivityScore_legacy, was analyzed in the positive analysis fitting direction relative to DMSO as the negative control and baseline of activity. Using a type of morphology reporter, gain-of-signal activity can be used to understand changes in developmentals as they relate to the whole embryo. To generalize the intended target to other relatable targets, this assay endpoint is annotated to the zebrafish development intended target family, where the subfamily is embryonic morphogenesis and mortality.
Zebrafish husbandry: Tropical 5D wild-type adult zebrafish were housed in at an approximate density of 1000 per 100 gallon tank at the Sinnhuber Aquatic Research Laboratory, Oregon State University, Corvallis, OR. Each tank was kept at standard laboratory conditions of 28C on a 14-h light/10-h dark photoperiod in fish water consisting of reverse osmosis water supplemented with a commercially available salt (Instant Ocean). Spawning funnels were placed into the tanks the night prior, and embryos were collected and staged. To increase bioavailability, the chorion was enzymatically removed using pronase (63.6mg/ml, >/= 3.5U/mg, Sigma-Aldrich: P5147) at 4 hours post fertilization (hpf) using a custom automated dechorionator.Chemical exposures: Six hpf dechorionated embryos were placed 1 embryo per well in a 96-well plate prefilled with 90 ul of EM using automated embryo placement systems (AEPS). Ten microliters of each row of dilution plate 2 was added to 2 exposure plates. The final DMSO concentration used was 0.64% (vol/vol). Thirty-two embryos were also exposed to 5uM trimethyltin chloride (positive control). Plates were sealed to prevent evaporation and foil covered to reduce light exposure and kept in a 28C incubator. Embryos were statically exposed until 120 hpf. At 24 hpf, embryos were assessed for photomotor response using a custom photomotor response analysis tool (PRAT) and for developmental toxicity endpoints (MO24: mortality at 24 hpf, DP: developmental progression, SM: spontaneous movement, and NC: notochord distortion). At 120 hpf, locomotor activity was measured using Viewpoint Zebralab and assessed for 18 endpoints. Zebrafish acquisition and analysis program (ZAAP), a custom program designed to inventory, acquire, and manage zebrafish data, was used to collect developmental endpoints as either present or absent (i.e., binary responses were recorded). If mortality occurred for an embryo (at either 24 or 120 hpf), the non-mortality endpoints were not measured.

Compound | outcome | AC50
CNC(=O)Oc1ccccc1OC(C)C | inactive | –
Cc1[nH]c(=O)n(C(C)(C)C)c(=O)c1Cl | inactive | –
COP(=S)(OC)Oc1ccc([N+](=O)[O-])cc1 | inactive | –
CNC(=O)Oc1cccc(N=CN(C)C)c1 | inactive | –
Clc1ccccc1-c1nnc(-c2ccccc2Cl)nn1 | inactive | –
CCN(CC)C(=O)SCc1ccc(Cl)cc1 | inactive | –
O=[N+]([O-])/N=C1\NCCN1Cc1ccc(Cl)nc1 | inactive | –
O=C(O)C(F)(F)C(F)(F)C(F)(F)C(F)(F)C(F)(F)C(F)(F)C(F)(F)F | inactive | –
CCOCN(C(=O)CCl)c1c(C)cccc1CC | – | 46 µM (active)
CCC(C)Nc1c([N+](=O)[O-])cc(C(C)(C)C)cc1[N+](=O)[O-] (stereo not given) | inactive | –
CCCN(CCOc1c(Cl)cc(Cl)cc1Cl)C(=O)n1ccnc1 | inactive | –
CN1CSC(=S)N(C)C1 | – | 0.0296 µM (active)
CC1(C)C(C=C(Cl)Cl)C1C(=O)OC(C#N)c1ccc(F)c(Oc2ccccc2)c1 (stereo not given) | inactive | –
CCOC1Oc2ccc(OS(C)(=O)=O)cc2C1(C)C (stereo not given) | inactive | –
OCCOc1ccccc1 | inactive | –
O=[N+]([O-])c1c(Cl)c(Cl)c(Cl)c(Cl)c1Cl | inactive | –
CCc1ccc(C(=O)NN(C(=O)c2cc(C)cc(C)c2)C(C)(C)C)cc1 | inactive | –
CCC(C)(NC(=O)c1cc(Cl)c(C)c(Cl)c1)C(=O)CCl (stereo not given) | inactive | –
Oc1cc(Cl)ccc1Oc1ccc(Cl)cc1Cl | inactive | 41.4 µM (active) and 46.5 µM (active)
O=C(O)CCCOc1ccc(Cl)cc1Cl | inactive | –

Compound | outcome | AC50
N#CN | inactive | –
CC[C@H](C)[C@H]1O[C@]2(C=C[C@@H]1C)C[C@@H]1C[C@@H](C/C=C(\C)[C@@H](O[C@H]3C[C@H](OC)[C@@H](O[C@H]4C[C@H](OC)[C@@H](O)[C@H](C)O4)[C@H](C)O3)[C@@H](C)/C=C/C=C3\CO[C@@H]4[C@H](O)C(C)=C[C@@H](C(=O)O1)[C@]34O)O2 (tested in a mixture with another compound) | – | 8.55 µM (active)
CNC(=O)/C=C(\C)OP(=O)(OC)OC | inactive | –
CNC(=O)CSP(=S)(OC)OC | inactive | –
Oc1ccc(Cl)cc1Cc1ccccc1 | – | 37.1 µM (active) and 23.4 µM (active) and 22.3 µM (active)
O=S1OCC2C(CO1)C1(Cl)C(Cl)=C(Cl)C2(Cl)C1(Cl)Cl (stereo not given) | inactive | –
CC(C)OC(=O)Nc1cccc(Cl)c1 | – | 39.2 µM (active)
O=C(O)COc1ccc(Cl)cc1Cl | inactive | –
COc1nn(CSP(=S)(OC)OC)c(=O)s1 | inactive | –
C[C@H]1[C@H](c2ccc(Cl)cc2)SC(=O)N1C(=O)NC1CCCCC1 | inactive | –
N#Cc1c(Cl)c(Cl)c(Cl)c(C#N)c1Cl | – | 45 µM (active)
COP(=O)(OC)OC=C(Cl)Cl | inactive | –
O=C(Nc1ccccc1)Nc1cnns1 | inactive | –
CC(C)(C)C(O)/C(=C\c1ccc(Cl)cc1Cl)n1cncn1 (stereo not given) | – | 94.2 µM (active)
CC(C)N(C(=O)COc1nnc(C(F)(F)F)s1)c1ccc(F)cc1 | inactive | –
CCC(C)(C)C(=O)OC1=C(c2ccc(Cl)cc2Cl)C(=O)OC12CCCCC2 | inactive | –
CCCN(CCC)c1c([N+](=O)[O-])cc(C(F)(F)F)cc1[N+](=O)[O-] | inactive | –
ClC1C(Cl)C(Cl)C(Cl)C(Cl)C1Cl (stereo not given) | inactive | –
O=C(NC(=O)c1c(F)cccc1F)Nc1ccc(OC(F)(F)C(F)OC(F)(F)F)c(Cl)c1 (stereo not given) | inactive | –

— PubChem BioAssay (EPA / NIEHS)
